V-ATPase pHluor – alters yeast V-ATPase proton transport; S. cerevisiae, pHLuorin cytosolic pH fluorescence; 350,000 tested, 0.37% active; AID 504577; response, % at 10 µM; in the data active = response mostly above about 7.3%, no sharp cut-off; inactive = mostly below about 5.4%; also: actives read high
Rev-erbA mod – modulators of human Rev-erb alpha DNA binding; P20393; Rev-erbα–FITC-DNA binding, fluorescence polarization, 90 min; activity, % at 10 µM; 370,000 tested, 0.79% active;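 active = activity above about 14%, limit read from the data; passing the limit was not always enough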
Target sequence (P20393 whole entry, looked up): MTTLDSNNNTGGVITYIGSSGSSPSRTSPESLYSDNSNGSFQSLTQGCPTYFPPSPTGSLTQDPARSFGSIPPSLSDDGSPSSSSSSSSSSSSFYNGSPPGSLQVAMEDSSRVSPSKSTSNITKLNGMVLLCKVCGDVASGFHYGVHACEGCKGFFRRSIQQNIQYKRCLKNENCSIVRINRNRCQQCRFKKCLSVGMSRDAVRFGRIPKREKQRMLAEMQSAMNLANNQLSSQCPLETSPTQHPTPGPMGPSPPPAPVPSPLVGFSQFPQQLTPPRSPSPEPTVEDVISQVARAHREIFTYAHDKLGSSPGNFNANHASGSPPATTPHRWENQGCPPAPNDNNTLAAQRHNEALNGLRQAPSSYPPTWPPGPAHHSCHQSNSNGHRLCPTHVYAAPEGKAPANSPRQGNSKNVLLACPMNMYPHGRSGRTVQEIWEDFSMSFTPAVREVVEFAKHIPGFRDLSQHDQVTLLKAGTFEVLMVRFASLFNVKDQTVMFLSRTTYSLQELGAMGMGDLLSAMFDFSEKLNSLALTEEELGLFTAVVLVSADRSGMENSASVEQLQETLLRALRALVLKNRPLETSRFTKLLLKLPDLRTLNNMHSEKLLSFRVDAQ
NPR2 activator – GC-B (human) receptor activation; HEK293-GC-B cells, CNP EC30, cGMP TR-FRET; 0% at EC30 CNP, 100% saturating CNP; 370,000 tested, 0.11% active; P20594; activation, % at 10 µM;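 active = activation at 10 µM reaching about 35% in either raw or pattern-adjusted values, limit read from the data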
PG9 Ab binder – small molecules binding HIV-1 gp120 antibody PG9; 360,000 tested, 0.43% active; AID 624416; inhibition, % at 6.7 µM; TR-FRET gp120-PG9 antibody binding; in the data active = inhibition above about 8.5%
GC-A act – GC-A (human) enzyme activation | P16066 | HEK293 GC-A cells, cGMP TR-FRET, EC30 ANP; 0% at EC30 ANP, 100% saturating ANP | activation, % at 10 µM | 370,000 tested, 0.14% active | AID 1671463; in the data active = activation above about 40%
A number is an active result; 0 = inactive; - = not tested or not shown. The list is not random: actives were taken first. Their share in the collection is about 1.6%.

SMILES	V-ATPase pHluor	Rev-erbA mod	NPR2 activator	PG9 Ab binder	GC-A act
CC/C=C\C/C=C\C/C=C\C/C=C\C/C=C\CCCC(=O)OCC	-	0	-	-	-
Cc1cc(C)cc(OC(C)CCN2CCC(C(O)(c3ccccc3)c3ccccc3)CC2)c1 (stereo unspecified)	-	0	0	-	0
CCN1C(=O)[C@H]2[C@@H](c3ccc(C)cc3)N3C(=O)N(c4cccc(Br)c4)C(=O)[C@@]3(Cc3ccccc3)[C@H]2C1=O	13	0	0	0	0
O=C(COC(=O)c1ccc(Cl)cc1O)Nc1cccnc1Cl	0	0	0	0	0
COc1cc(Br)c(C[N+]2(CCOCCC3CCC4CC3C4(C)C)CCOCC2)cc1OC (stereo unspecified)	-	0	-	-	-
Cc1ccc(Nc2c(-c3ccc(C)o3)nc3cnccn23)cc1	0	0	40	0	0
CC(=O)NC(C)C(=O)N1CCCC1C(=O)N1CCCC1C(=O)NC(C)C(=O)NC1C(=O)NC(CC(C)C)C(=O)NC2CCCCNC(=O)CCC(C(=O)NC(Cc3ccc(O)cc3)C(=O)O)NC(=O)C3CCC(=O)OCC(NC(=O)C4CCCN4C(=O)C(Cc4c[nH]c5ccccc45)NC2=O)C(=O)NC(CC(=O)OC1C)C(=O)NC(Cc1c[nH]c2ccccc12)C(=O)N3 (stereo unspecified)	-	0	0	-	0
COc1cc(-c2cc(NC=O)c3ncc(-c4ccccc4)n3c2)cc(OC)c1OC	-	0	35	0	0
O=C(CCC(=O)c1ccc(F)cc1)OC1CCOC1=O (stereo unspecified)	0	0	0	0	56
Cc1ccc(S(=O)(=O)N2O[C@@H](c3ccccc3)C[C@H]2CON2C(C)(C)CCCC2(C)C)cc1	-	0	0	-	0
COC(=O)[C@H](CC(C)C)N1Cc2nnn(CC3CCCCC3)c2-c2ccccc2S1(=O)=O	-	0	0	-	0
CC1(C)Cc2c(sc3c2c(=N)n(Cc2ccco2)c(=O)n3Cc2ccc(Cl)cc2)CO1	0	0	35	0	0
CS(=O)(=O)N(CC(=O)Nc1ccccc1Sc1ccccc1)c1ccc(F)cc1	0	0	0	14	0
CCCCn1cnc2c(c1=O)c1nc3ccccc3nc1n2Cc1ccc2c(c1)OCO2	0	0	52	0	52
Cc1ccc(C2NC(=S)NC3=C2C(=O)CCC3)cc1 (stereo unspecified)	0	0	0	0	0
Cc1[nH]c2ccccc2c1C(=O)CSc1n[nH]c(N)n1	13	0	0	0	0
N/C(=N\OC(=O)c1ccc(Cl)cc1Cl)c1ccncc1	0	0	0	0	43
CCC(C)n1cnc2c(c1=O)c1nc3ccccc3nc1n2Cc1ccc(OC)cc1 (stereo unspecified)	0	0	54	0	53
CCn1c(=O)cc(SCC(=O)Nc2ccc(C)cn2)c2ccccc21	0	0	0	23	0
CC1(c2nnnn2Cc2ccccc2)CCCCC(=O)N1Cc1cccs1 (stereo unspecified)	-	0	0	-	0
CCOCCOC(=O)COc1ccc2c(-c3ccccc3)cc(=O)oc2c1	0	0	0	0	52
CCn1c(=O)cc(SCC(=O)NCc2ccc(C)cc2)c2ccccc21	0	0	0	0	0
O=C(C#Cc1ccccc1)c1ccc([N+](=O)[O-])cc1	12	0	0	0	0
C=CCN(CC#Cc1ccc(OC)cc1)CC=C	-	0	0	-	0
CC1=C2NC(N)=[N+](CC3CC3)C(Cc3ccccc3)[C@@H]2n2c(=O)n(-c3ccccc3)c(=O)n2C1 (stereo partly specified)	-	0	0	-	0
SMILES	V-ATPase pHluor	Rev-erbA mod	NPR2 activator	PG9 Ab binder	GC-A act
CCC[C@@H]1C[C@@H](C(=O)N[C@H]([C@H]2O[C@H](SC)[C@H](O)[C@@H](O)[C@H]2O)[C@H](C)O)N(C)C1	-	0	-	-	-
CC(C)c1ccc(C2NC(=S)NC3=C2C(=O)CCC3)cc1 (stereo unspecified)	0	0	0	0	50
O=C(Nc1cc(Cl)ccc1-n1cncn1)c1ccccc1OC(F)F	0	0	0	0	0
O=C(NC1CCCCN(Cc2ccc(OC(F)(F)F)cc2)C1=O)c1cccc(F)c1 (stereo unspecified)	-	0	0	-	0
NCCC(=O)NCCc1cnc[nH]1	23	0	0	0	0
O=C(O)[C@H]1CCCN1C(=O)c1ccccc1N1C(=O)[C@@H]2Cc3c([nH]c4ccccc34)C(c3cccc(Cl)c3)N2C1=O (stereo partly specified)	0	0	35.2	0	0
Cc1ccc2oc(=O)c3cnn(CC(=O)NCCN(C)C)c3c2c1	0	0	0	0	0
C[C@H](Cc1cc2c(c(C(N)=O)c1)N(CCCO)CC2)NCCOc1ccccc1OCC(F)(F)F	-	0	-	-	-
CCc1cc2cc(C(=O)Nc3ccccc3F)sc2s1	0	0	0	0	0
Cc1ccc2nc(/C(C#N)=C\c3ccc([N+](=O)[O-])o3)[nH]c2c1	86	0	0	0	0
CC(C)(C)CC(C)(C)c1cc(Cc2cc(C(C)(C)CC(C)(C)C)cc(-n3nc4ccccc4n3)c2O)c(O)c(-n2nc3ccccc3n2)c1	-	0	-	-	-
CC(=O)Nc1ccc(C2=NNC(=Nc3cccc(S(=O)(=O)N(C)C)c3)SC2)cc1	7.9	-	-	-	-
COc1cc(-c2cc(NC=O)c3ncc(-c4ccc(C(C)=O)cc4)n3c2)cc(OC)c1OC	-	0	35	0	0
Cn1c(=O)c2cc(NC(=O)Cc3cccnc3)ccc2n1-c1ccc2ccccc2c1	-	0	68	0	47
CC1=C(C(=O)N2CCOCC2)C(c2ccc(Cl)cc2)NC(=S)N1 (stereo unspecified)	0	0	61	0	54
COc1ccc(N2C(=O)C(CC(=O)Nc3ccccc3)N(Cc3cccs3)C2=O)cc1 (stereo unspecified)	16	0	0	0	0
CCOC(=O)c1[nH]c2ccc(OC)cc2c1NC(=O)CN1CCSCC1	25	0	0	0	0
Cc1ccc(-c2nc3cnccn3c2Nc2ccccc2)o1	0	0	32	0	0
Cc1cc(OCc2nnc(SCC(=O)OC3CCCCC3)o2)ccc1Cl	0	0	0	0	66
CC(COc1cccc(Cl)c1)CN1CCC(C(O)(c2ccccc2)c2ccccc2)CC1 (stereo unspecified)	-	0	0	-	0
NC(=O)CCCn1c(C(=O)c2cc(Cl)c(N)c(Cl)c2)c2ccc(C(F)(F)F)cc2[n+]1[O-]	0	0	83.6	0	0
O=C(O)CC(S)C(=O)O (stereo unspecified)	-	0	-	-	-
CO/N=C(\C(=O)N[C@@H]1C(=O)N2C(C(=O)OCOC(=O)C(C)(C)C)=C(C)CS[C@H]12)c1csc(N)n1	-	0	-	-	-
C#Cc1cccc(Nc2nc(NCCOC)nc3ccsc23)c1	-	0	37	0	0
Oc1ccc(C=Nc2ccccc2-c2nc3ccccc3[nH]2)cc1	0	0	45	0	0
O=C1NN(c2ccccc2)C(=O)/C1=C\c1cccc(OC(=O)c2cccs2)c1	0	0	0	0	41
CCOCCCNC(=O)/C(C#N)=C/c1ccc(Cl)c([N+](=O)[O-])c1	0	0	0	0	55
OC[C@@H](O)[C@H](O[C@@H]1O[C@H](CO)[C@H](O)[C@H](O)[C@H]1O)[C@H](O)[C@@H](O)CO	-	0	-	-	-
CCNC(=S)N/N=C/c1cn(Cc2ccccc2F)c2ccccc12	0	0	44	0	41
COC(=O)C1CN(Cc2cn(Cc3ccc(Cl)cc3)nn2)CCS(=O)(=O)N1Cc1ccccc1 (stereo unspecified)	-	0	0	-	0
